Measles CPE – protection of cells from measles virus | Measles virus-infected cells, CPE protection, absorbance | protection (pct of control), % at 4 µM | 140,000 compounds, 1.5% hits; in the data active means protection mostly above about 24%, no sharp cut-off; inactive means mostly below about 26%
PTPN22 inh 2 – inhibitors of human LYP (PTPN22) phosphatase | Q9Y2R2 | recombinant LYP catalytic domain, DiFMUP fluorescence | inhibition, % at 2 µM | 96,000 compounds, 0.21% hits | AID 640;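 active means inhibition at 2 µM at or above a set limit, the screen mean plus 3 SD, cut at about 24% in these data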;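 further: 0% = DMSO with enzyme and 100% = enzyme fully blocked by orthovanadate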
Target sequence (Q9Y2R2 whole entry, looked up, the tested form may be a part): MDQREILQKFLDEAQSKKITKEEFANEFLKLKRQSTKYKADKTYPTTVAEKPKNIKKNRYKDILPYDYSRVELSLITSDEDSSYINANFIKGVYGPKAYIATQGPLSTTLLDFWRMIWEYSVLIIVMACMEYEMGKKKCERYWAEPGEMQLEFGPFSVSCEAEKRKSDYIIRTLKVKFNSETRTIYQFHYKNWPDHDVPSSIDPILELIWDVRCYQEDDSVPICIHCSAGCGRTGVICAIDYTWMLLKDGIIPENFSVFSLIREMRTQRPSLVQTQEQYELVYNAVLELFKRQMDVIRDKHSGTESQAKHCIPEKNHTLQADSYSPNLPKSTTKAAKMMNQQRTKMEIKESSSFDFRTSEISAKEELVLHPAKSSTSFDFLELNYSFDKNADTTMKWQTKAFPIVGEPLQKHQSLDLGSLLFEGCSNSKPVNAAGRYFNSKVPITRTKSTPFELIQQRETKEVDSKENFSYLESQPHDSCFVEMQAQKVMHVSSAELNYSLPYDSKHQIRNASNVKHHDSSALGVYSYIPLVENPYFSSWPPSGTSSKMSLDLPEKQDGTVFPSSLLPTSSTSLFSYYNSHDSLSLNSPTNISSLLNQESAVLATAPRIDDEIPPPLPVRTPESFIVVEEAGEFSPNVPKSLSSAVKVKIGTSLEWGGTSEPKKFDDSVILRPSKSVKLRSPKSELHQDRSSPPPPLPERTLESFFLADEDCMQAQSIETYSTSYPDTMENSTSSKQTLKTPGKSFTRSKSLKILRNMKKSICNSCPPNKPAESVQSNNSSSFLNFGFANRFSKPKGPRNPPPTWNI
LYP act – LYP (human) phosphatase activation; 96,000 compounds, 0.11% hits; recombinant LYP, DiFMUP fluorescence; 0 = plate median, 100 = signal doubled; activation, % at 2 µM; Q9Y2R2;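 active means activation at 2 µM above a set limit, the mean plus 5 SD, cut at about 37% in these data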
LYP act confirm – LYP (PTPN22) phosphatase activation confirmation; activation, % at 2 µM; 100 tested, under 10 active; AID 1031; Recombinant LYP, DIFMUP fluorescence; zero set by plate's median compound well; shares compounds with LYP act; call rule not given here
Starred values were filed as active, the others as inactive; x = no result given. Sampled rows, rich in hits. Any-hit rate of the full collection: about 1.7%.

SMILES | Measles CPE | PTPN22 inh 2 | LYP act | LYP act confirm
Cc1ccc(C(=O)NCc2ccco2)cc1Br | 23 | 4 | -5 | x
CCC1SC2=NC(C)=C(C(=O)OCC(C)C)C(/C=C/c3ccccc3OC)N2C1=O (stereo not given) | 7 | 4 | -1 | x
Cc1cc(=O)oc2c3c4c(cc12)OCCN4CCC3 | 8 | -2 | 2 | x
O=[N+]([O-])c1ccc(N2CCN(S(=O)(=O)c3ccccc3)CC2)cc1NCc1cccnc1 | 4 | 7 | -1 | x
COc1cccc2cc(C(=O)N3CCCCC3C)c(=O)oc12 (stereo not given) | 3 | -9 | 10 | x
CNC(=S)N/N=C/c1cn(Cc2c(F)cccc2Cl)c2ccccc12 | 14 | x | x | x
CCCCCCc1cc2cc(C(=O)Nc3ccccc3OC)c(=O)oc2cc1O | 5 | x | x | x
Cc1ccc(NC(=O)C2CCCN2C(=O)Oc2ccccc2)cc1 (stereo not given) | 8 | -44 | 39* | 1
CCOc1ccc(C(=O)CCN2CCCCC2)cc1 | 5 | x | x | x
COc1ccc(/C=N/Nc2ccc(C(F)(F)F)cc2[N+](=O)[O-])cc1O | 18 | x | x | x
CC(C)Cn1cc(C(=O)N2CCN(c3ccccn3)CC2)c2c3ccccc3n(C)c2c1=O | 3 | 6 | -7 | x
CCOC(=O)c1sc(-c2ccccc2)cc1N | 8 | -4 | 4 | x
O=C(Cc1ccccc1F)Nc1ccc(SC(F)F)cc1 | 5 | x | x | x
CCOC(=O)Cn1c(-c2ccccc2)nc2ccccc2c1=O | 8 | -13 | 17 | x
CC(=O)Nc1nc(C2COc3ccccc3O2)cs1 (stereo not given) | 5 | -38 | 41* | 2
Cc1ccc2c(c1)c1c(n2CC(O)Cn2c(C)nc3ccccc32)CCCC1 (stereo not given) | 4 | -4 | 1 | x
Cc1cccc(NC(=O)CSc2nnc(Cn3cnc4ccccc43)o2)c1 | 12 | -38 | 38* | 4
CC(=O)N1c2c(cc(Br)cc2S(=O)(=O)NCC2COc3ccccc3O2)CC1C (stereo not given) | 3 | -33 | 38* | -3
COc1ccc(C2C(C#N)=C(N)N(c3sc4c(c3C#N)CCCC4)C3=C2C(=O)CC(C)(C)C3)cc1 (stereo not given) | 27 | 1 | -2 | x
N#CCSc1nc2ccccc2c(=O)n1CCC(=O)NCCc1ccccc1 | 1 | -4 | 1 | x
COc1ccc(C(=O)N/N=c2\oc3ccccc3cc2C(=O)NCc2ccccc2)cc1 | 13 | x | x | x
COc1ccc(C(C2C(=O)CC(C)(C)CC2=O)C2C(=O)CC(C)(C)CC2=O)cc1COCC(F)(F)F | 13 | x | x | x
Nc1cc(N)nc(SCC(=O)c2ccccc2)n1 | 30 | -40 | 43* | 4
CCN1C(=O)C2C(c3cccc(F)c3)NC(CC)(C(=O)OC)C2C1=O (stereo not given) | 9 | -42 | 42* | 7
CCOC(=O)CSCc1c(C#N)c2ccccc2n1C | 8 | -42 | 40* | 4
SMILES | Measles CPE | PTPN22 inh 2 | LYP act | LYP act confirm
O=C(CNS(=O)(=O)c1ccc2ccccc2c1)OCc1csc(-c2ccccc2)n1 | 14 | x | x | x
COc1ccc(C(=O)NCCCN2CCOCC2)cc1OC | 66* | -41 | 44* | 6
CCOC(=O)N1CCN(Cc2ccccc2Cl)CC1 | 26 | -3 | 7 | x
COc1ccc(-c2nc3ccccn3c2C=O)cc1 | 9 | x | x | x
CC(Sc1ccc(Cl)cc1)C(=O)NCc1cccnc1 (stereo not given) | 11 | -38 | 37* | 6
CC1(C)CC(C(CCN(Cc2ccccc2)C(=O)c2ccco2)c2ccc(F)cc2)CCO1 (stereo not given) | 27 | x | x | x
O=C(c1ccc(NC2=NC3CS(=O)(=O)CC3S2)cc1)N1CCN(Cc2ccccc2)CC1 (stereo not given) | 5 | -11 | 7 | x
Cc1ccc(S(=O)(=O)N2c3ccccc3NC(=O)C2CC(=O)Nc2ccccc2)cc1 (stereo not given) | 8 | -12 | 11 | x
O=C(CN1CCN(c2ncccn2)CC1)N1CCN(C(c2ccccc2)c2ccccc2)CC1 | x | -9 | 6 | x
CC(C)=CC(=O)OCC(=O)Nc1ncc(Cl)c(C)c1Cl | 5 | -11 | 7 | x
FC(F)(F)c1cc(-c2ccc(Cl)cc2)nc(NCc2cccnc2)n1 | 3 | -1 | 4 | x
COc1ccc(C2(C(=O)Nc3ccccc3)CCOCC2)cc1 | 10 | x | x | x
COc1ccc(N2C(=O)C(=O)/C(=C(/O)c3ccc(C)cc3)C2c2cccnc2)cc1 (stereo not given) | 18 | x | x | x
CC1Oc2ccccc2N(CC(=O)c2cccc(Cl)c2)C1=O (stereo not given) | 20 | 4 | -4 | x
O=C(CCCC1=NS(=O)(=O)c2ccccc2N1)N1CCN(c2ccccc2)CC1 | 6 | -41 | 40* | 3
CC(C)Cn1c(/C=C/c2ccco2)nc2ccccc21 | 9 | x | x | x
CCc1onc(C)c1C(=O)Nc1cc(C)ccc1OC | 5 | -44 | 40* | -4
O=C(NCc1ccc(F)cc1)C1CCCN(C(=O)Nc2ccccc2)C1 (stereo not given) | 10 | -3 | 3 | x
COC(=O)c1ccc(NC(=S)NC2CCCCC2)cc1 | 5 | -33 | 38* | -1
O=C1c2ccccc2C(=O)N1c1n[nH]c(CCc2ccccc2)n1 | 7 | -49 | 43* | -4
Cc1nc2ccccc2c2oc(C(=O)NCc3ccc4c(c3)OCO4)cc12 | 6 | -6 | 3 | x
O=C(NCc1ccc(F)cc1)C(c1ccccc1)N(CC1CCCO1)C(=O)Cn1nnc2ccccc21 (stereo not given) | 3 | 5 | -8 | x
Cc1nnc(NC(=O)c2ccccc2F)s1 | 1 | -42 | 38* | 6
c1ccc(SCc2nc(-c3cccnc3)no2)cc1 | 19 | 4 | -9 | x
CC(C)(C)NC(=O)Cn1ccc(=N)c2ccccc21 | 4 | -46 | 45* | 3

Screens: PubChem BioAssay, several laboratories
